Compound activity from PubChem.
An excerpt weighted towards active compounds, which were near 3.5% of everything screened.
MITF primary: MITF inhibitors, primary screen, biochemical, AlphaScreen, human | 650,000 tested, 0.91% active | Microphthalmia-associated transcription factor (Homo sapiens), O75030 | AID 1259374, 2018 | inhibition, % at 2.6 µM | AlphaScreen MITF homodimerization, bead proximity signal; in the data active means inhibition above about 50%
FBW7 act: FBW7 E3 ligase activators, primary screen, biochemical, AlphaScreen, human; AID 1259310, 2017; 650,000 tested, 0.13% active; AlphaScreen FBW7–phospho-cyclin E peptide binding, activator screen; normalized activity (activation), % at 26.1 µM; in the data active means normalized activity above about 1.9%;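 further: purified mutant Fbw7 with reduced substrate affinity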
Target sequence (Q969H0 whole entry, looked up): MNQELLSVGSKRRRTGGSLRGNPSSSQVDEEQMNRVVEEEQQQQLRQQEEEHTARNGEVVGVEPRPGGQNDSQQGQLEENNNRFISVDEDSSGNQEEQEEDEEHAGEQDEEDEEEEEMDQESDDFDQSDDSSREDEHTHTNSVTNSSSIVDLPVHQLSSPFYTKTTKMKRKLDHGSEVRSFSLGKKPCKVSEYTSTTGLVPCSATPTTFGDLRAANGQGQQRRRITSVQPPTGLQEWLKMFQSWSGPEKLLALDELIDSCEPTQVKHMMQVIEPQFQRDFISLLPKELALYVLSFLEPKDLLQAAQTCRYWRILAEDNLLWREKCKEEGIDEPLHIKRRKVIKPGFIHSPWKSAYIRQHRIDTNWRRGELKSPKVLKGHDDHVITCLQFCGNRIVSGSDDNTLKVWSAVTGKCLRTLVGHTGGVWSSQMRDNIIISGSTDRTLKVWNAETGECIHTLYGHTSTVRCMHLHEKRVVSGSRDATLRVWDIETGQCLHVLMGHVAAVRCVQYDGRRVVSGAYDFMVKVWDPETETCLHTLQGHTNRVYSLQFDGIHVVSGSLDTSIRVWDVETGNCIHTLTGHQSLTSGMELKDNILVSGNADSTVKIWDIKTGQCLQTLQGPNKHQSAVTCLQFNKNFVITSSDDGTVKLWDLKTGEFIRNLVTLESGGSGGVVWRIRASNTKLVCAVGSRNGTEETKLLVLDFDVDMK
TEAD-YAP block: TEAD-YAP interaction inhibition, primary screen, TEAD-YAP interaction inhibitor project, luminescence, HEK-TIYL cells | TEAD-Gal4/YAP UAS-luciferase luminescence | inhibition, % at 9.12 µM | 640,000 tested, 1.4% active; in the data active means inhibition above about 32%
GPR151 ag: activators of human GPR151, primary screen, cell-based, PathHunter beta-arrestin, luminescence | G-protein coupled receptor 151 (Homo sapiens), Q8TDV0 | 650,000 tested, 1% active | PathHunter beta-arrestin GPR151 cells | activation, % at 11.2 µM | AID 1508602, 2020; in the data active means activation above about 4.9%
GPR151 conf act: GPR151 activators, triplicate retest, confirmation, cell-based, PathHunter beta-arrestin, luminescence | AID 1508609, 2020 | GPR151 PathHunter beta-arrestin cells, 90 min; % of EA-reagent control over plate median | shares compounds with GPR151 ag | 6,700 tested, under 10 active | activation, % at 11.2 µM;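 active means mean percent activation across replicates above the confirmation screen cutoff of 4.91%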
GPR119 counter: GPR119 activators in beta-arrestin cells, counter-screen for GPR151 activator project, cell-based, PathHunter beta-arrestin, luminescence, triplicate. AID 1508611, 2020. 90 min; 0 = compound-well median, 100 = enzyme-acceptor control. 6,700 tested, 0.3% active. shares compounds with GPR151 ag. activation, % at 11.2 µM;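 active means mean percent activation in the counterscreen above 29.09%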;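 further: counterscreen on off-target GPR119 to flag nonselective hits from the GPR151 activator screen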
Large screens that a line does not name were inactive (follow-up assays come after a bar, where shown); ! = not confirmed by another sample.

COc1cccc(C=Nc2ccc(C)c(F)c2)c1O	GPR151 ag 5.8 | GPR151 conf act inactive | GPR119 counter inactive
O=C(CN(C(=O)c1csnn1)c1ccc(F)cc1)NCc1ccccc1	GPR151 ag 5.6 | GPR151 conf act inactive | GPR119 counter inactive
N#Cc1ccc(NC(=O)CCCc2ccccc2)cc1	GPR151 ag 5.1 | GPR151 conf act inactive | GPR119 counter inactive
O=C(Cc1ccccc1)NNC(=O)c1ccccc1-c1nc2ccccc2[nH]1	none
CCc1ccccc1NC(=O)COc1ccc(C#N)cc1	GPR151 ag 7.5 | GPR151 conf act inactive | GPR119 counter inactive
COc1ccc(C2Oc3c(OC)cccc3C3CC(c4ccco4)=NN32)cc1OC (stereo not given)	GPR151 ag 7.6 | GPR151 conf act inactive | GPR119 counter inactive
COc1cc(CN2CCC(C)CC2)c([N+](=O)[O-])cc1OC	none
O=C(Nc1ccc(Cl)cc1)c1cnn2cc(Br)cnc12	GPR151 ag 7.3 | GPR151 conf act inactive | GPR119 counter inactive
O=C(/C=C/c1ccc(Br)cc1)Nc1nncs1	none
COc1ccc(/C=C/C(=O)Nc2ccc([N+](=O)[O-])cn2)cc1	none
CC(=O)c1ccccc1NC(=O)CSc1n[nH]c(N)n1	GPR151 ag 8.0 | GPR151 conf act inactive | GPR119 counter inactive
CC(C)c1ccc(-c2nn(-c3ccccc3)c(=O)c3ccccc23)cc1	GPR151 ag 5.2 | GPR151 conf act inactive | GPR119 counter inactive
N#Cc1ccc(OCC(=O)OCC(=O)NCc2ccco2)cc1	none
CCC(C)N1C(=O)/C(=C\c2ccco2)SC1=S (stereo not given)	GPR151 ag 8.1 | GPR151 conf act inactive | GPR119 counter inactive
O=C(N/N=C/c1ccccn1)c1ccc([N+](=O)[O-])cc1Cl	none
Cc1cc(C)cc(CC(CC(=O)O)C(=O)Nc2ccccc2I)c1 (stereo not given)	none
CCN(c1ccccc1)S(=O)(=O)c1ccc(F)c(C(=O)Nc2ccc(OC)cc2)c1	GPR151 ag 8.7 | GPR151 conf act inactive | GPR119 counter inactive
COC(=O)C(=C/C(C#N)=C/N(C)C)C(=O)OC	none
CC1CCCC(NS(=O)(=O)c2cc3c(cc2Cl)NC(=O)CO3)C1C (stereo not given)	GPR151 ag 7.8 | GPR151 conf act inactive | GPR119 counter inactive
COc1ccc(OC)c(NC2=C(Cl)C(=O)N(Cc3ccccc3)C2=O)c1	none
COc1nn(C)cc1C(=O)NCC(=O)Nc1ccc2c(c1)Cc1ccccc1-2	GPR151 ag 9.5 | GPR151 conf act inactive | GPR119 counter inactive
CCOC(=O)COc1ccc2c(=O)c(-c3ccccc3F)c(C)oc2c1	GPR151 ag 6.2 | GPR151 conf act inactive | GPR119 counter inactive
CCOC(=O)C1CCN(C(=O)c2cc3cc4ccc(C)cc4nc3s2)CC1	none
COc1ccc(-c2nc(SCC(=O)Nc3ccc4c(c3)OCO4)n[nH]2)cc1	GPR151 ag 6.5 | GPR151 conf act inactive | GPR119 counter inactive
CCc1nccn1S(=O)(=O)c1cc(Br)c(C)cc1OC	none
COCCNC(=O)[C@@H]1C[C@H](NCc2cc(C)ccc2C)CN1C1Cc2ccccc2C1	none
CCCOCCOC(=O)C1=C(C)NC2=C(C(=O)CCC2)C1c1ccc(F)c(F)c1 (stereo not given)	none
CC(C)N1CCc2c(sc(NC(=O)Cc3ccccc3)c2C(N)=O)C1	none
CC(C)NC(=O)C1CCN(C2CCN(Cc3ccc(C4CCCCO4)s3)CC2)CC1 (stereo not given)	none
COC(=O)c1ccc2c(c1)N=C(C)c1cc(C)ccc1S2	none
Oc1ccc(Br)c2ccc(/C=C/c3ccccc3)nc12	none
CCOC(=O)COc1ccc2ccccc2c1/C=N/n1c(C)nc2ccccc2c1=O	GPR151 ag 5.0 | GPR151 conf act inactive | GPR119 counter inactive
CCN(CC)C(=O)CN1C(=O)C(O)(CC(=O)c2ccccc2)c2ccccc21 (stereo not given)	GPR151 ag 7.6 | GPR151 conf act inactive | GPR119 counter inactive
O=c1[nH]c2ncc(-c3cccnc3)nc2n1Cc1ccccc1	none
O=C(CC1Nc2ccccc2NC1=O)Nc1ccc(Cl)cc1 (stereo not given)	none
CN(Cc1ccccc1)C(=O)CCC1CCN(C(=O)c2cc[n+]([O-])cc2)CC1	GPR151 ag 5.6 | GPR151 conf act inactive | GPR119 counter inactive
COC(=O)CCCC[C@H]1SC[C@H]2NC(=O)N[C@H]21	none
COc1ccc2c(c1)COC1(CCN(C(=O)Nc3ccccc3F)CC1)O2	GPR151 ag 7.7 | GPR151 conf act inactive | GPR119 counter inactive
COCc1ccc([C@@H]2C[C@H]3CN(c4ccccc4)C(=O)[C@]34CCCN24)o1	GPR151 ag 5.6 | GPR151 conf act inactive | GPR119 counter inactive
COc1ccccc1OCC(=O)NCC(c1ccsc1)N1CCCC1 (stereo not given)	none
CC(c1ccco1)N(C)Cc1ccc(C(=O)NC23CC4CC(CC(C4)C2)C3)c(=O)[nH]1 (stereo not given)	GPR151 ag 11 | GPR151 conf act inactive | GPR119 counter inactive
Cc1c(-c2ccccc2)c(=O)oc2cc(OCC#N)ccc12	GPR151 ag 6.5 | GPR151 conf act inactive | GPR119 counter inactive
COC(=O)C(C)CN1CCc2ccccc2C1 (stereo not given)	none
O=C1NC(=O)C(=Cc2ccc(OCc3ccccc3)c(C(=O)O)c2)C(=O)N1	GPR151 ag 5.6 | GPR151 conf act inactive | GPR119 counter inactive
Oc1c(C(Nc2cccnc2)c2cccs2)ccc2cccnc12 (stereo not given)	none
Cc1ccc(NC(=O)c2ccc(Nc3nc(-c4ccccc4)c4cc(C)ccc4n3)cc2)cc1	none
Fc1ccc(C2CC(c3ccc(Br)cc3)=NN2c2nc(-c3ccccc3)c3cc(Br)ccc3n2)cc1 (stereo not given)	GPR151 ag 5.8 | GPR151 conf act inactive | GPR119 counter inactive
Cc1ccnc(NC(c2cc(C)ccc2O)c2ccc3cccnc3c2O)c1 (stereo not given)	none
Cc1cc(C(=O)NC(C)C(=O)O)cc(C)c1[N+](=O)[O-] (stereo not given)	GPR151 ag 5.0 | GPR151 conf act inactive | GPR119 counter inactive
c1ccc(CN2CCC(Nc3nc(Nc4ccc5ncccc5c4)nc4c3ncn4-c3ccsc3)CC2)cc1	GPR151 ag 5.5 | GPR151 conf act inactive | GPR119 counter inactive
Cc1nc(N2CCC(C(N)=O)CC2)c2c(-c3cccs3)csc2n1	GPR151 ag 5.4 | GPR151 conf act inactive | GPR119 counter inactive
CN1CCN(Cc2ccc(C#CCCO)cc2)CC1CCO (stereo not given)	GPR151 ag 5.0 | GPR151 conf act inactive | GPR119 counter inactive
CC(C)c1ccc(N2CC(O)=C(c3nc4ccccc4[nH]3)C2=N)cc1	GPR151 ag 7.9 | GPR151 conf act inactive | GPR119 counter inactive
O=C(O)CCCCC(=O)Nc1cccc(O)c1	none
Cc1cccc(C(=O)N2CC(C)CC(C)C2)c1 (stereo not given)	GPR151 ag 5.6 | GPR151 conf act inactive | GPR119 counter inactive
